# TMEM16A inh = mouse TMEM16A channel inhibition, primary screen | Q8BHY3 | HEK293 TMEM16A/YFP iodide influx fluorescence, ionomycin | normalized B-score (activity score, 25-100; higher = stronger inhibition) at 10 µM | 310,000 compounds, 1.2% hits | AID 588511;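 active = ratio plate-corrected score three or more library SD toward inhibition, starting fluorescence score within five deviations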;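 note: score derived from kinetic fluorescence span divided by baseline fluorescence per well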
# CHT allo act = allosteric activators of human choline transporter CHT | AID 488977 | Q9GZV3 | 310,000 compounds, 0.49% hits | B-score at 10 µM | CHT-expressing cells, membrane potential dye, choline EC20; stronger effect = higher value; LV-AA mutant CHT in HEK293 cells;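 active = initial fluorescence not abnormally high and integrated response B-score, plate-corrected, over 3 SD above library mean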
# GPR7 antag = human neuropeptides B/W receptor 1 antagonism | 290,000 compounds, 1.1% hits | GPR7-expressing cells, fluorescence antagonist assay | P48145 | AID 1861 | inhibition, % at 4.4 µM; in the data active = inhibition above about 16%, passing the limit was not always enough;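 note: cells stimulated with the agonist NPW; 0% = agonist with vehicle and 100% = vehicle without agonist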
# TMEM16A act = mouse TMEM16A channel activation, primary screen. 340,000 compounds, 0.3% hits. B-score at 10 µM. Q8BHY3. AID 623877. HEK293 TMEM16A/YFP-H148Q/I152L, iodide quench fluorescence; stronger effect = lower value;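 active = fluorescence-ratio B-score plate-corrected deviation score at least 3 library SD below zero, with starting fluorescence score within 5 deviations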;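 note: channel opened by trigger with iodide after compound preincubation; score built on the fluorescence ratio of max minus min over baseline; more negative score means more quench and so TMEM16A activation or potentiation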
# Kir21 block = blocks the mouse Kir2.1 inward-rectifier potassium channel; 310,000 compounds, 0.85% hits; P35561; B-score at 10 µM; HEK293-Kir2.1, FluxOR thallium flux fluorescence; stronger effect = lower value;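 active = fluorescence ratio B-score at or below minus 3 SD of library scores, with starting-brightness B-score within 2 SD, cut at about -4.2 in these data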;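 note: channel flux triggered by added potassium and thallium sulfate stimulus; B-score of peak minus minimum fluorescence over baseline after thallium stimulus; more negative B-score means stronger Kir2.1 block with less thallium influx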
# Target sequence (P35561 whole entry, looked up): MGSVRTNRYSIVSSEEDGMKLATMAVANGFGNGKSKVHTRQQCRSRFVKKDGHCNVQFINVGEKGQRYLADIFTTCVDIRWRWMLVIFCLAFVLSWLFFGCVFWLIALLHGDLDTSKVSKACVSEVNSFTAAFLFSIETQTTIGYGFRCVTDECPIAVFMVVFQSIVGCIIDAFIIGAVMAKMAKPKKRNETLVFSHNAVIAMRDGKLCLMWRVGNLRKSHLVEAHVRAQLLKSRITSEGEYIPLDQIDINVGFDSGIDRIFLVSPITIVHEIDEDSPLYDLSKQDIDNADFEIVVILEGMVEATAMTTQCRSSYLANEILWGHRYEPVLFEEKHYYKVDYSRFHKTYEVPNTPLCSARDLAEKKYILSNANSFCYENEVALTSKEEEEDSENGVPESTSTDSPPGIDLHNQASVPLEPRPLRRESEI
# CHT block = inhibits the human high affinity choline transporter. Q9GZV3. CHT-expressing cells, membrane potential dye, choline response; stronger effect = lower value. B-score at 10 µM. 310,000 compounds, 0.86% hits. AID 488975;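 active = B-score over 3 SD under the library average, and starting fluorescence ratio not unusually high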;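 note: choline stimulus applied at its EC90 after an EC20 pre-addition; B-score computed on integrated fluorescence ratio after choline addition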
# CHT activ conf = confirmation of human choline transporter (CHT) activators; 2,500 compounds, 91% hits; activation, % at 10 µM; CHT-expressing cells, membrane potential dye fluorescence (FDSS); % of choline EC20–EC90 response window; HEK293 expressing CHT LV-AA mutant; choline added at its EC20; shares compounds with CHT allo act; AID 504833;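 active = primary screen active, with duplicate mean activation above negative control mean plus 3 SD, cut at about 11% in these data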
# HEK293 MP dye = CHT activator counter-screen hit in parental HEK293 cells; shares compounds with CHT allo act; membrane potential dye fluorescence (FDSS); measured after EC20 choline addition; ratio readout change at 10 µM, hits read low; 2,500 compounds, 62% hits;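 active = duplicate-averaged ratio beyond 3 SD from buffer wells, up or down, though filed actives are nearly all decreases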
# * hit, by the source's call; i = inactive; nt = not tested or not shown. The list is not random: actives were taken first. Their share in the collection is about 3.7%.
SMILES,TMEM16A inh,CHT allo act,GPR7 antag,TMEM16A act,Kir21 block,CHT block,CHT activ conf,HEK293 MP dye
C[C@H](NC(=O)[C@@H]1Cc2ccccc2CN1C(=O)OC(C)(C)C)C(=O)NCc1ccco1,i,i,-17,i,0.11,i,nt,nt
CC(=O)c1cc(C#N)c(NCCCN(C)C)nc1C,i,i,-1,i,-0.52,i,54*,-32*
COCCn1c(SCc2ccc(C(=O)OC)o2)nc2ccccc2c1=O,i,i,2,i,nt,i,nt,nt
O=S(=O)(c1ccc(Cl)cc1)N1CCN(c2ncnc3sccc23)CC1,nt,nt,nt,i,nt,nt,nt,nt
CCC(=O)c1ccc(OC(=O)Cc2ccc(OC)cc2)cc1,i,i,7,i,0.98,i,nt,nt
CN1CCc2c(sc(NC(=O)c3cc(Cl)sc3Cl)c2C(N)=O)C1,i,i,9,nt,-0.68,i,22*,i
O=C(C1CCN(CC2CC=CCC2)CC1)N(CCc1ccccc1)Cc1ccccc1 (stereo unspecified),i,i,9,i,-0.37,i,4,i
O=c1c2ccccc2n(CC(O)CN2CCCCC2)c2ccccc12 (stereo unspecified),i,6.3*,-1,i,0.07,i,44*,-39*
Cc1nnc(NC(=O)CC(CN(C)S(=O)(=O)c2ccccc2)c2ccccc2)s1 (stereo unspecified),i,i,-13,i,-0.34,i,nt,nt
Cc1ccc(C)c(CSc2nnc(-c3cccs3)n2Cc2ccco2)c1,i,7.1*,13,i,-5*,i,60*,i
Cc1ccc2c(c1)sc1nc(=O)ccn12,i,i,-7,i,-0.47,i,40*,-38*
CCCCNC(=O)COCc1cc(-c2ccc3c(c2)OCO3)on1,i,10*,30,i,-0.57,i,29*,i
COc1ccccc1CNC(=O)c1c(N)n(CCCN2CCOCC2)c2nc3ccccc3nc12,nt,nt,10,i,-0.4,nt,nt,nt
Cc1cc(N2CCCC2)nc2ccccc12,i,i,-13,i,1.2,i,48*,-58*
CC1CCC(NC(=O)c2cccc(S(=O)(=O)N3CCN(c4ccccc4)CC3)c2)CC1 (stereo unspecified),i,i,nt,i,0.79,i,nt,nt
O=C(CSc1nnc(-c2ccncc2)n1Cc1ccco1)Nc1ccccc1Cl,i,i,7,nt,-2.7,i,nt,nt
Cc1c(O)c(CN2CCCC2)cc2c3c(c(=O)oc12)CCC3,i,9.8*,-6,i,-0.04,i,37*,-72*
CC[N+](CC)(CC#Cc1ccccc1)CC#Cc1ccccc1,i,7.7*,-3,i,-0.84,i,49*,i
COc1cccc(C2c3c(oc4ccccc4c3=O)C(=O)N2Cc2ccco2)c1 (stereo unspecified),i,i,nt,i,0.16,i,nt,nt
COC(=O)c1ccc(N2CCN(C)CC2)c(NC(=O)COc2ccc(OC)cc2)c1,i,9.2*,-2,i,-0.49,i,69*,-65*
O=C(COC(=O)C1CCN(c2ccc(C(F)(F)F)cn2)CC1)NC1CCCCC1,i,i,nt,i,1,i,6,i
CC[N+](CC)(CC)C/C=C/CN1CCCCC1,i,i,-5,i,0.36,i,40*,-43*
Cc1cc(NCCCN(C)C)n2nc(-c3cccs3)cc2n1,i,13*,-9,i,0.59,i,39*,-89*
COc1cc(C(=O)NCCC2=CCCCC2)cc(OC)c1OC,i,i,13,i,-2.1,i,nt,nt
CC1=Nc2cccc3cccc(c23)N1,i,i,19,i,-0.05,i,33*,-39*
SMILES,TMEM16A inh,CHT allo act,GPR7 antag,TMEM16A act,Kir21 block,CHT block,CHT activ conf,HEK293 MP dye
Cc1ccc2nc(C)cc(NCCO)c2c1,i,8.7*,1,i,1.8,i,53*,-67*
COc1cc2c(cc1OC)-c1cc(OCCN3CCOCC3)nc(=O)n1CC2,i,6.5*,-3,i,-1.4,i,55*,-44*
C#CCOCCOCCOCCNc1nc(N2CCN(C(=O)[C@H](CCCCN)n3cc([C@@H](N)C(C)CC)nn3)CC2)nc(N2CCN(C(=O)[C@H](CCCCN)n3cc([C@@H](N)CC(C)C)nn3)CC2)n1 (stereo partly specified),i,6.5*,-10,i,0.97,i,38*,-37*
COc1ccc(N)c2c1C(=O)c1ccccc1C2=O,i,7.4*,3,i,2.2,i,48*,-54*
C=CCOc1ccc(Br)cc1CNCCCN1CCOCC1,i,i,4,i,-0.75,i,29*,i
CCCCN(CCCC)CC(O)COc1ccccc1Br (stereo unspecified),i,6.7*,26*,i,-0.01,i,26*,i
COc1ccccc1NS(=O)(=O)c1ccc(OC)c(OC)c1,i,i,-7,i,-2.7,i,nt,nt
CC(C)(C)c1cc(CCC(=O)NN)cc(C(C)(C)C)c1O,i,i,-22,i,-0.05,i,nt,nt
N#Cc1nc(N2CCCCC2)nc(N2CCOCC2)n1,i,i,-10,i,-0.38,i,nt,nt
COc1ccccc1N1CCN(CCCCNC(=O)c2ccc3ccccc3c2)CC1,i,7.6*,nt,i,nt,i,36*,-21*
CCC(CC)NC(=O)Nc1ccccc1C(F)(F)F,i,i,-5,i,2.7,i,nt,nt
CC(C)CNC(=O)c1cc(=O)[nH]c2ccc(S(=O)(=O)Nc3ccc(F)cc3)cc12,i,i,1,i,0.17,i,nt,nt
COc1ccc(-n2c(-c3ccccc3)c[n+]3c2CCC3)cc1,i,i,-4,i,0.07,i,nt,nt
C=CCn1cc(C(=O)OCC)c(=O)c2cc(F)c(F)cc21,i,7*,-9,i,0.01,i,48*,-56*
CCOc1ccc(-c2c[n+]3c(n2-c2ccccc2)CCCCC3)cc1,i,7.2*,25*,i,-0.79,i,15*,i

# Assay outcomes as filed in PubChem.
